Measured values from PubChem BioAssay (NCI).
The panel holds about 83,000 compounds, 20% with a hit somewhere; the sample as a whole holds those more often.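 Note: values are percent growth. 100 is the growth of untreated cells, values between 100 and 0 indicate rising inhibition; between -100 and 0 indicates cell death.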 Unmarked numbers belong to inactive results. The source made the active and inactive calls. The calls were made as follows: active = growth percent below 10; inactive = the rest.

Key:
Test in all cases: NCI-60 one-dose screen, 48 h (100 = growth as untreated, 0 = no growth, -100 = all killed)
Conditions in all cases: 10 µM unless noted
DU-145 prostate = test system: DU-145 prostate
K-562 leukemia = test system: K-562 leukemia
MALME-3M melanoma = test system: MALME-3M melanoma
MDA-MB-231 breast = test system: MDA-MB-231 breast
RXF 393 renal = test system: RXF 393 renal
SF-268 CNS = test system: SF-268 CNS
SF-295 CNS = test system: SF-295 CNS
SF-539 CNS = test system: SF-539 CNS
UACC-257 melanoma = test system: UACC-257 melanoma
M14 melanoma = test system: M14 melanoma

| Compound | growth (DU-145 prostate) | growth (K-562 leukemia) | growth (MALME-3M melanoma) | growth (MDA-MB-231 breast) | growth (RXF 393 renal) | growth (SF-268 CNS) | growth (SF-295 CNS) | growth (SF-539 CNS) | growth (UACC-257 melanoma) | growth (M14 melanoma) |
| --- | --- | --- | --- | --- | --- | --- | --- | --- | --- | --- |
| NC1=Nc2cc(OCCCCN3Cc4ccccc4C3)c(OCC3CC3)cc2C12CCCC2 | 65% | 2.5% (active) | -88.5% (active) | 19.3% | 30.2% | 56.1% | 61.7% | -8.18% (active) | -83.2% (active) | -89.7% (active) |
| CN1CCN(CCCOc2cccc3nc(Nc4ccc(F)c(F)c4)ccc23)CC1 | 7.31% (active) | -41.5% (active) | -64.8% (active) | -69.9% (active) | 16.4% | 26% | -65% (active) | -53.5% (active) | -76.7% (active) | -78.5% (active) |
| CCN1C(=O)N(CC)C2C1NN=c1s/c(=C3\C(=O)N(CCC(C)C)c4ccccc43)c(=O)n12 (stereo not given) | 7.36% (active) | 11.6% | 51.3% | 5.92% (active) | 33.2% | 50.8% | 8.08% (active) | -15.2% (active) | 65% | 13.5% |
| CN(Cc1cc(Br)cc(Br)c1O)Cc1cc(Br)cc(Br)c1O | 54.8% | 21.3% | 73.2% | 39.6% | 55.4% | 45.3% | 32.1% | 39.5% | 46.8% | 37.3% |
| CCCCC#Cc1c(I)n(C)c(=O)[nH]c1=O | 20.8% | -43.7% (active) | -85.4% (active) | -67.7% (active) | -81.7% (active) | 26.5% | 92.3% | 66.7% | -48.4% (active) | -7.41% (active) |
| COc1cc2nc3sc(C(=O)Nc4ccc(C(=O)OC(C)C)cc4)c(C(=O)Nc4ccc(Cl)cc4C)n3c(=O)c2cc1OC | 13.2% | 56.4% | 43.9% | 86.9% | 83.8% | 64.5% | 42% | 104% | 118% | 77.7% |
| CC(C)N1C(=O)/C(=c2\sc3n(c2=O)C2C(NN=3)N(C)C(=O)N2C)c2ccccc21 (stereo not given) | 84.3% | 27% | 53.2% | 90.9% | 57.3% | 74.9% | 50.1% | 49.2% | 50% | 44.9% |
| CN(CCCNC(=O)Cc1ccc2ccc3cccc4ccc1c2c34)CCCNc1cc(-c2ccc3ccccc3c2)nc2ccccc12 | -90.7% (active) | -82.8% (active) | -57.7% (active) | -75.2% (active) | -24.1% (active) | -77.6% (active) | -36% (active) | -96.1% (active) | -70% (active) | -74.4% (active) |
| COc1cccc(/C=C/C(=O)c2cccc(Nc3nc(Nc4ccccc4)nc(Nc4ccccc4)n3)c2)c1 | 85.5% | 59.4% | 107% | 84.6% | -38.8% (active) | 95.3% | 71.4% | 96.5% | 114% | 89.4% |
| NC(=O)c1cccc([C@@H]2O[C@H](CO)[C@@H](O)[C@H]2O)c1 | 66.5% | 27% | 103% | 55.5% | 73.3% | 48% | 65.7% | 14.4% | 97.7% | 17.1% |
| O=C(Nc1ccccc1N1CCCC1=O)c1oc2ccc(F)cc2c1-c1cnn(-c2ccccc2)c1 | 68.8% [50 µM] | 42.9% [50 µM] | 28.8% [50 µM] | 21.7% [50 µM] | 25.8% [50 µM] | 40.1% [50 µM] | 43.5% [50 µM] | 30.8% [50 µM] | 69.9% [50 µM] | 77.7% [50 µM] |
| COc1ccc(-c2nc3c(N)c(CO)cnc3s2)cc1 | 86.6% | 97.2% | 101% | 94.4% | 74.7% | 76.2% | 93.1% | 89.7% | 110% | 99.4% |
| O=C1/C(=C/c2ccc(F)cc2)CN(C(=O)C(Cl)Cl)C/C1=C\c1ccc(F)cc1 | -96.5% (active) | -6.01% (active) | -34.9% (active) | -39.8% (active) | -91.8% (active) | -30.9% (active) | -75.9% (active) | -97% (active) | -43.3% (active) | -68.5% (active) |
